A selection: hits, their analogues and other compounds. The true share with any hit is near 7.3%.
NPC1 prom act: activators of NPC1 promoter; Huh7 NPC1 promoter luciferase reporter, 24 h; Potency, µM (titrated, usually from 9.22 µM), most hits filed as activators; 2.4% of 320,000 active; AID 485313; note: nearly all actives have a fitted effect of over 60% in size
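Readout is luciferase luminescence, reflecting NPC1 promoter activation in stably transfected Huh7 cells after 24 h compound exposure at 37 °C in reduced-serum medium with 10% FBS.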
Rab9 prom act: Rab9 promoter activation | Huh7 Rab9 promoter-luciferase reporter, luminescence, 24 h | AID 485297 | 2.8% of 320,000 active | Potency, µM (top dose mostly 9.22 µM), usual class: activators; note: nearly all actives have a fitted effect of over 60% in size
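Steps: seed 1500 Huh7 Rab9-luc cells per well, rest 2 h at 37 °C; add compound in DMSO; incubate 24 h; add luciferase reagent, 10 min ambient; read luminescence.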
p53 reactivator: mutant p53 re-activation in reporter cells | H1299 p53-A138V BP100-luciferase reporter, luminescence, 24 h | Potency, µM (doses to about 92.2 µM), hits mostly activators | 0.063% of 320,000 active; note: nearly all actives have a fitted effect of over 45% in size
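H1299 (p53-null), stable ts p53-A138V + BP100-Luc; 1000 cells/well, Opti-MEM/10% FBS; cpd 4 pt, 1:5; 24 h, 37 deg C, 5% CO2; detection reagent 10 min RT; luminescence.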
FLuc counter: inhibits or activates purified firefly luciferase, miR-21 counter-screen | P08659 | purified FLuc, Km substrates, luminescence inhibition | Potency, µM (highest dose often 57.5 µM), hits mostly inhibitors | 6.9% of 360,000 active; note: nearly all actives have a fitted effect of over 55% in size
Target sequence (P08659 whole entry, looked up): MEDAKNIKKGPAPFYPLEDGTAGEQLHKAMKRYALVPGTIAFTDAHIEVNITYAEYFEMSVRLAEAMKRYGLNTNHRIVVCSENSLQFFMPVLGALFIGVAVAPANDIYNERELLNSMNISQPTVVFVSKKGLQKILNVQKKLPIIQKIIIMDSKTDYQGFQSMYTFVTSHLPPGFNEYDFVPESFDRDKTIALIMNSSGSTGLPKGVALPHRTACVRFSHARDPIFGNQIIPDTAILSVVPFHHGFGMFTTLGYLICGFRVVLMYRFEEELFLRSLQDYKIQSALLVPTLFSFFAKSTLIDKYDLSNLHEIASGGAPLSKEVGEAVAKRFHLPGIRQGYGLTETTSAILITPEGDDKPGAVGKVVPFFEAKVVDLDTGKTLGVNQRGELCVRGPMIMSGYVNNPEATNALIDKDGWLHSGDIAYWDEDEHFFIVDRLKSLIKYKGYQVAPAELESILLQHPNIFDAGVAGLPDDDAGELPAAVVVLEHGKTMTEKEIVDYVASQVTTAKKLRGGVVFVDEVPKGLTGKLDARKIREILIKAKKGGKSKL
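Purified P. pyralis luciferase, 10 nM final, with Km-level 10 uM D-luciferin and 10 uM ATP in 50 mM Tris acetate pH 7.5, 10 mM Mg acetate, 0.01% Tween-20, 0.05% BSA; 6-point qHTS titration about 60 µM downward; luminescence read.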
SMN2 splice enh: increases expression of the SMN2 splice variant | HEK293 SMN2-luciferase splicing reporter, luminescence, 30-36 h | Potency, µM (doses to about 46.1 µM), hits mostly activators | 2.8% of 210,000 active | AID 1458; note: nearly all actives have a fitted effect of over 55% in size
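HEK293 cells carry an SMN2 minigene-luciferase reporter in which exon 7 inclusion puts luciferase in frame. Cells were seeded at 2000 cells/well, attached for 10-12 hours, then exposed to compounds for 30-36 hours at 37C before ONE-Glo luminescence.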
ELG1 genotox: inducers of genotoxicity in HEK293T ELG1-luciferase cells | HEK293T ELG1-luciferase reporter, luminescence, 16 h | Potency, µM (doses to about 46 µM), actives largely listed as activators | 1.3% of 330,000 active | AID 504466; note: nearly all actives have a fitted effect of over 60% in size
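DMSO vehicle served as control against compound-treated ELG1-luciferase HEK293T cells; exposure lasted 16 hr at 37 °C and 5% CO2, followed by ONE-Glo luminescence detection after 30 min.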
Numbers stand for hits; n = inactive; u = inconclusive; x = not tested or not shown. Calls come from the whole dose curve; as a rule, active = well fitted curve in the direction sought with a large enough effect; inconclusive = small, poorly fitted or top-dose-only effect, or another doubt; inactive = no such curve, though single readings can be large; an effect the other way counts as inactive or inconclusive.

SMILES	NPC1 prom act	Rab9 prom act	p53 reactivator	FLuc counter	SMN2 splice enh	ELG1 genotox
O=C(COC(=O)c1ccccc1Br)Nc1ccc(F)cc1	n	n	n	19µM	n	u
Brc1ccc(-c2ccccc2)cc1	n	n	n	n	n	n
COCc1ccc(C(=O)Nc2ccc(C(=O)O)cc2)o1	n	n	n	u	x	n
CC(C)CCN1C(=O)c2ccccc2CC1(C)C(=O)NC1CCCCC1 (centres undefined)	x	x	x	n	n	x
C=C1C=C(C(F)F)n2ncc(C(=O)NCc3ccccc3C(F)(F)F)c2N1	x	x	x	n	x	x
Clc1nc2c(-c3ccccc3)nnn2c2ccccc12	n	n	n	1.5µM	x	n
COc1cccc(C(=O)/C=C/Nc2cc(C)ccc2O)c1	n	n	u	2.69µM	x	u
CC(=O)Nc1nc(-c2ccc3c(c2)OCO3)cs1	3.5µM	2.2µM	n	9.5µM	x	n
C#CCN(C)CCCOc1ccc(Cl)cc1Cl	u	u	n	13.5µM	n	n
COc1ccccc1-c1nc(COc2ccc(Cl)cc2Cl)no1	3.5µM	4µM	n	8.5µM	x	u
CCn1nc(C)c(Br)c1-c1nc(-c2cccc(C)c2)no1	2.51µM	n	n	u	x	n
O=C1c2ccccc2NC(c2cccc([N+](=O)[O-])c2)N1CCc1ccccc1 (centres undefined)	u	u	u	19µM	x	n
CCc1cnc2c(c1SCC(=O)Nc1ccc(Cl)cc1)c(=O)n(C)c(=O)n2C	x	x	x	n	x	x
Cc1ccc(C(=O)Nc2cccc3cccnc23)cc1Cl	x	x	x	11µM	n	x
C/C(=N\NC(=O)c1cc(-c2ccc(C)s2)nc2ccccc12)c1cccnc1	u	u	n	0.953µM	x	n
CCc1ccc2oc(C(=O)NCc3ccccc3)cc(=O)c2c1	x	x	x	n	n	x
COc1ccc(NC(=O)O/N=C/c2ccccc2Cl)cc1	n	n	n	30.1µM	x	n
Cc1cc(=O)n2nc(N3CCC(C(=O)Nc4ccc(C(C)C)cc4)CC3)sc2n1	x	x	x	n	n	x
CCOC(=O)c1c(C)[nH]c(C)c1S(=O)(=O)N1CCC(C(=O)Nc2cc(Cl)ccc2OC)CC1	x	x	x	n	x	x
Cc1cccc(Nc2ccc(NCc3ccccc3)nn2)c1	u	u	n	15µM	n	n
Cc1ccnc(NC(=O)c2cccc(NC(=O)CC3SC(N4CCCCC4)=NC3=O)c2)c1 (centres undefined)	n	n	n	12µM	x	n
CCCc1cc(NCC2CCCO2)n2c(nc3ccccc32)c1C#N (centres undefined)	n	n	n	17µM	n	n
COc1ccc2nc(Nc3ccc4c(c3)OCO4)sc2c1	u	4.5µM	u	u	u	5.8µM
Cc1ccsc1/C=N\NC(=O)c1ccc2c(c1)OCO2	1.41µM	1.41µM	n	3.79µM	u	u
CCc1cccc(C)c1NC(=O)Cn1ccn(-c2ccc(F)cc2)c(=O)c1=O	x	x	x	n	x	x
SMILES	NPC1 prom act	Rab9 prom act	p53 reactivator	FLuc counter	SMN2 splice enh	ELG1 genotox
CCN1CCN(c2c(S(=O)(=O)c3ccc(C)c(C)c3)cnc3cc(OC)c(OC)cc23)CC1	x	x	x	n	n	x
Cc1ccc(S(=O)(=O)c2cnc(SCC(=O)Nc3ccc4c(c3)OCCO4)[nH]c2=O)cc1Cl	x	x	x	10.7µM	x	x
C[C@H](C(=O)O)c1cccc(Oc2ccccc2)c1	x	x	x	x	n	x
CNC(=O)Nc1ccc2nc(C)sc2c1	n	n	n	u	x	n
Cc1ccc2c(c1)c1c(c(=O)n(-c3ccccc3C)c(=O)n1CC(=O)NCCC1=CCCCC1)n2C	x	x	x	n	x	x
CC(=O)c1ccc(CCCCCCCCCC(=O)O)s1	n	n	n	u	n	n
O=C(N/N=C/c1ccc(F)cc1)c1cccc(NC(=O)c2ccccc2Cl)c1	n	n	n	9.53µM	x	n
COc1cc(NC(=O)C2=CC(c3ccc(F)cc3)=NS(=O)(=O)N2C)cc(OC)c1OC	x	x	x	1.3µM	x	x
N#Cc1nc(-c2ccc(OCc3ccccc3)cc2)oc1NCc1ccco1	n	n	n	n	n	n
CC1CN(C(=O)CCC(=O)NCc2cccs2)c2ccccc2O1 (centres undefined)	x	x	x	n	x	x
CC1CCc2c(sc3nc(CSc4ncn[nH]4)[nH]c(=O)c23)C1 (centres undefined)	n	n	n	15µM	x	n
COc1cccc(C(=O)Nc2ccc3c(c2)C(=O)N(CC2CCCO2)C3=O)c1 (centres undefined)	n	n	n	9.5µM	x	n
O=C(Nc1ccc(-c2n[nH]c(=S)o2)cc1)c1ccccc1Br	n	n	n	15.1µM	x	n
O=C(Oc1ccc2c(c1)OCC2=O)c1ccccc1	n	n	n	27µM	n	n
CCc1ccc(CN(C)C(=O)CCc2nnc(Cc3cccc(C)c3)o2)nc1	n	n	n	n	x	n
COc1ccccc1N1CCN(C(=O)/C=C/c2ccc(C)cc2)CC1	n	n	n	n	n	n
Cc1cccc(NC(=S)Nc2cccc3ccccc23)c1	n	n	n	n	x	n
Oc1ccc(CNCc2ccc3c(c2)OCO3)c2cccnc12	n	n	x	n	x	x
Cc1ccc(-n2c(=O)c3c4c(sc3n(CC(=O)C(C)(C)C)c2=O)CCCCC4)cc1C	x	x	x	n	n	x
COc1ccc(C2C(=O)N(C3CCCCCC3)CC(=O)N2CCC2=CCCCC2)cc1 (centres undefined)	x	x	x	n	x	x
COc1ccc(Nc2ncnc3c2oc2ccccc23)cc1	2.5µM	1.3µM	n	9.5µM	11µM	8.9µM
CCOc1ccc(C(=O)NCCc2ccccc2)cc1	0.4µM	0.32µM	n	1.1µM	3.5µM	0.58µM
Cc1cc(C)c2c(NC(=O)c3ccccc3Cl)c(C(=O)NCc3ccc(Cl)cc3)sc2n1	x	x	x	n	n	x
Oc1ccccc1/C=N/c1c(-c2ccco2)nc2ccccn12	u	u	u	27µM	n	u
CCOc1ccc(-c2cc(CCCC(=O)NCc3ccco3)no2)cc1	n	n	n	3.4µM	n	n
SMILES	NPC1 prom act	Rab9 prom act	p53 reactivator	FLuc counter	SMN2 splice enh	ELG1 genotox
Cc1cc2c(cc1S(=O)(=O)N1CCN(c3cccc(C)c3C)CC1)OCC(=O)N2	n	n	n	n	x	n
Cc1ccc(C)c(N2CCN(C(=O)C3CCN(c4nc(-c5ccc(C(C)C)cc5)no4)CC3)CC2)c1	x	x	x	12µM	x	x
Cc1cc(C)c(C#N)c(Sc2ccccc2N)n1	n	n	n	15.1µM	n	u
O=C(OCc1ccccc1)/C(=C/c1cccc2ccccc12)NC(=O)c1ccccc1	n	n	n	n	n	n
CCSC1=N/C(=C\c2ccc3c(c2)OCO3)C(=O)S1	n	n	n	n	x	n
N#Cc1cccc(NC(=O)N2CC[C@@]3(CCCN(C(=O)c4ccco4)C3)C2)c1	x	x	x	x	n	x
NC(=O)C1CCCN(C(=O)c2ccc(-c3cccc(Cl)c3Cl)o2)C1 (centres undefined)	u	u	u	9.53µM	x	u

Assay outcomes (PubChem)
